Active and inactive are the calls of the source.
Key:
[1] = target: Albumin (Bos taurus) (UniProt P02769); assay: compounds binding labelled BSA control protein – biochemical, small-molecule microarray, Alexa647 label, 635/667 nm fluorescence, artefact control for SMM control protein annotation, profiling panel (AID 1118); conditions: BSA-A647 binding, fluorescence 635 nm, higher = more signal;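 further: score merges 667 nm emission intensity and signal-to-noise per printed compound spot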
[2] = probe aXIP binding to arrayed compounds – biochemical, NeuroSMM set, 635/667 nm fluorescence, primary screen (AID 1119); conditions: small-molecule microarray, higher = more signal, called active from +8 up or from −8 down;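 further: probe is the protein aXip251-270 applied at 1 µg/mL to compound-printed slides; binding of probe to printed compounds measured as 667 nm fluorescence plus signal to noise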
[3] = probe aNOTCH3 binding on compound microarray – biochemical, small-molecule microarray, 635/667 nm fluorescence, primary screen (AID 1120); conditions: higher = more signal;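 further: probe is a biotin-tagged antibody raised against NOTCH3 rather than NOTCH3 protein; score merges spot fluorescence near 667 nm with spot signal to noise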
[4] = probe aNOTCH2 binding on compound microarray – biochemical, small-molecule microarray, 635/667 nm fluorescence, primary screen (AID 1121); conditions: higher = more signal;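 further: score merges feature fluorescence read at 667 nm with its signal to noise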
[5] = target: Carbonic anhydrase 2 (Homo sapiens) (UniProt P00918); assay: compounds binding carbonic anhydrase 2 – biochemical, small-molecule microarray, Alexa647-labelled CAII, profiling panel (AID 1122); conditions: CAII-A647 binding fluorescence, higher = more signal
[6] = COS7 lysate on small-molecule microarray, probe aHis, 635 nm (AID 1123); conditions: COS7 cell lysate, fluorescence, higher = more signal;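 further: z-score combines 667nm fluorescence intensity with signal-to-noise per printed compound spot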
[7] = probe aLAP1 signal on lysate-treated microarray – cell lysate, small-molecule microarray, COS7 lysate, primary screen (AID 1124); conditions: probe aLAP1, fluorescence, higher = more signal;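 further: lysate comes from COS7 cells expressing LAP1 and is applied at 0.3 µg/mL; score merges spot fluorescence near 667 nm with signal-to-noise over triplicate slides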
[8] = system: Sam68 (KHDRBS1); assay: compounds binding KHDRBS1 protein – biochemical, small-molecule microarray, 635 nm fluorescence, primary screen (AID 1125); conditions: higher = more signal;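 further: score merges 667 nm channel intensity with signal to noise over triplicate slides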
[9] = system: Chordin-like protein 2 (CHRDL2); assay: compounds binding chordin-like 2 – biochemical, small-molecule microarray, 635 nm fluorescence, primary screen (AID 1126); conditions: fluorescence 635 nm, higher = more signal;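 further: printed compound slides probed with Chrdl2 protein at 4 µg/mL for 1 h at 4 C; score merges 667 nm emission intensity with signal to noise over three replicate slides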
[10] = target: Concanavalin-A (Canavalia ensiformis) (UniProt P02866); assay: compounds binding concanavalin A lectin – biochemical, small-molecule microarray, Alexa647 label, 635 nm, artefact control for SMM control protein annotation, primary screen (AID 1127); conditions: ConA-A647 binding fluorescence, higher = more signal;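 further: z combines 667 nm emission intensity with signal-to-noise across three replicate slides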
[11] = compounds binding Alexa647 anti-His antibody – biochemical, small-molecule microarray, 635 nm fluorescence, artefact control for SMM control protein annotation, primary screen (AID 1128); conditions: higher = more signal;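 further: score merges feature fluorescence with signal-to-noise for each printed compound spot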
[12] = system: Human papillomavirus type 1a E7 protein (residues 1-88); assay: HPV1a E7 small-molecule binders, primary screen, biochemical, small-molecule microarray, residues 1-88, 635 nm (AID 1129); conditions: small-molecule microarray binding, fluorescence 635 nm; higher = more signal
[13] = target: Focal adhesion kinase 1 (Homo sapiens) (UniProt Q05397); assay: PTK2 protein binding on printed compound slides – biochemical, small-molecule microarray, 635/667 nm fluorescence, BSA, DTT, primary screen (AID 1130); conditions: 635 nm fluorescence, higher = more signal;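 further: composite of spot emission at 667 nm and signal to noise over triplicate slides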
[14] = system: Fibrinogen (Alexa647-labelled); assay: Alexa647-fibrinogen binding to printed small molecules – biochemical, small-molecule microarray, 635/667 nm fluorescence, artefact control for SMM control-protein annotation, profiling panel (AID 1131); conditions: fibrinogen-A647 binding fluorescence, higher = more signal;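 further: z-score merges 667 nm fluorescence with per-spot signal-to-noise over triplicate slides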
[15] = target: Follistatin (Homo sapiens) (UniProt P19883); assay: FST protein binding to printed compounds – biochemical, small-molecule microarray, 635/667 nm fluorescence, primary screen (AID 1132); conditions: 635 nm fluorescence, higher = more signal
[16] = target: Fibroblast growth factor 2 (Homo sapiens) (UniProt P09038); assay: basic fibroblast growth factor binding to printed compounds – biochemical, small-molecule microarray, 635/667 nm fluorescence, primary screen (AID 1133); conditions: FGF2, fluorescence 635/667, higher = more signal
[17] = JC-1 mitochondrial potential readout, lung cancer cells – cell-based, A549, JC-1 fluorescence, basal, 24 h, 100 nL, profiling panel (AID 1138); conditions: higher = more signal;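 further: A549 lung adenocarcinoma cells under basal conditions with no added stimulus; test concentration not given here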
[18] = system: Lefty1; assay: Lefty1 protein binding to printed compounds – biochemical, small-molecule microarray, 635/667 nm fluorescence, primary screen (AID 1139); conditions: fluorescence 635/667, higher = more signal
[19] = system: wheat germ agglutinin (Triticum aestivum), Alexa647-labelled; assay: Alexa647-WGA lectin binding to printed small molecules – biochemical, small-molecule microarray, 635/667 nm fluorescence, artefact control for SMM control-protein annotation, profiling panel (AID 1140); conditions: WGA-A647 binding, 635 nm fluorescence, higher = more signal;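 further: score merges 667 nm feature emission with signal to noise over triplicate slides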
[20] = target: Luciferin 4-monooxygenase (Photinus pyralis) (UniProt P08659); assay: inhibition of purified Photinus pyralis luciferase – biochemical, luminescence, purified enzyme, 2006 set, primary screen (AID 1141); conditions: purified firefly luciferase, SteadyGlo luminescence, 30 min; higher = more signal, called active from +8 up or from −8 down;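 further: cell-free assay with purified firefly luciferase at 100 ng per well in PBS; test concentration not given here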
Chain of Luciferin 4-monooxygenase (Photinus pyralis) (P08659 whole entry, looked up): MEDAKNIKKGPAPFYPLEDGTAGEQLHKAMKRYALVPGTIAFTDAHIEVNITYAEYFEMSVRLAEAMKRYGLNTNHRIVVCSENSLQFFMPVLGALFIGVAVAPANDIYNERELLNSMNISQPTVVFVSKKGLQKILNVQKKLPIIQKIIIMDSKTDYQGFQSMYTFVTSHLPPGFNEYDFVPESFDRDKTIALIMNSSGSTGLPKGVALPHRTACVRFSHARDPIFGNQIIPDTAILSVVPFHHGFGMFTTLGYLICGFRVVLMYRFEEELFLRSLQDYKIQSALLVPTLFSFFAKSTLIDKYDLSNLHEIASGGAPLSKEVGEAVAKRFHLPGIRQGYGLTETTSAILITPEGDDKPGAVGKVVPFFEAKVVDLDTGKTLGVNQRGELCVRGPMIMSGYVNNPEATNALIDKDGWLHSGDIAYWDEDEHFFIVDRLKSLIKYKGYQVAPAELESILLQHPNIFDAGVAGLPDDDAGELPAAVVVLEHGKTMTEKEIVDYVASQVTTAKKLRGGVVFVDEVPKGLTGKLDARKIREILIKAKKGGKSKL

Chain of Focal adhesion kinase 1 (Homo sapiens) (Q05397 whole entry, looked up): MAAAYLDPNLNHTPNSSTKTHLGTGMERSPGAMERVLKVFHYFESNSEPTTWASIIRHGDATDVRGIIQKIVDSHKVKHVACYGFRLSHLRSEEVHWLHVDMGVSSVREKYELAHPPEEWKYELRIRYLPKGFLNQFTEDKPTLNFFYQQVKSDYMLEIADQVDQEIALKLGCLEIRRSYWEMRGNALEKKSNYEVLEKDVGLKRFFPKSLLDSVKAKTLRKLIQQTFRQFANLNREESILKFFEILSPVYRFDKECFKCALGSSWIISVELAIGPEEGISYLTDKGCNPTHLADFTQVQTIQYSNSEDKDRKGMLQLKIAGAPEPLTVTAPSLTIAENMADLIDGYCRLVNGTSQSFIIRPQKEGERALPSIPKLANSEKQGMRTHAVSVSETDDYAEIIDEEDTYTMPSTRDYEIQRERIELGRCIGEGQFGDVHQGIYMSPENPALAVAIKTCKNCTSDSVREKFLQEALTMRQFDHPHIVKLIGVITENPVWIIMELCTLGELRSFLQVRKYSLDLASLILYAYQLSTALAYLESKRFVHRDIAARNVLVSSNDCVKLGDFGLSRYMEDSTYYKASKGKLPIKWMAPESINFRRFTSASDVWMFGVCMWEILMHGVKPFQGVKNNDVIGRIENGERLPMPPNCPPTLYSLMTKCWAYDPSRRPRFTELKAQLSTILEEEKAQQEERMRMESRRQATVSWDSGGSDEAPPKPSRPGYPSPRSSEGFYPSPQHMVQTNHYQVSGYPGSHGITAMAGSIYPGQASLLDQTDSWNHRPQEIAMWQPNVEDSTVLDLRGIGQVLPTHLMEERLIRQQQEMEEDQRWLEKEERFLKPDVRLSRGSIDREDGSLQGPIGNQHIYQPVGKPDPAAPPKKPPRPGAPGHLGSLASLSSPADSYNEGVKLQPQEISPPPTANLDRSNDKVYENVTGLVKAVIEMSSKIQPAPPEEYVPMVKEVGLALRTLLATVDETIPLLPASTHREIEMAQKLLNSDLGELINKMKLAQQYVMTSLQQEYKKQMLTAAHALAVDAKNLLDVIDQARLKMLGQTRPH
Chain of Follistatin (Homo sapiens) (P19883 whole entry, looked up): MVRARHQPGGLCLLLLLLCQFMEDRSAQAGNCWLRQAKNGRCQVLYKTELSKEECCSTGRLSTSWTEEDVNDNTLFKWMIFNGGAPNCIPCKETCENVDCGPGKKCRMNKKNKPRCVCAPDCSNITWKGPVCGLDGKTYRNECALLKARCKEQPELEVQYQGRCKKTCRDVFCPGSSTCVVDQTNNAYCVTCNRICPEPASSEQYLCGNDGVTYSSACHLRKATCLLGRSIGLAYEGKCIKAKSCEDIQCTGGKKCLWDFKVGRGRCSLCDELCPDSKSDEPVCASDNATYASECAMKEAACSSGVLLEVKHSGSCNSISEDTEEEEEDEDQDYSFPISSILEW
Chain of Concanavalin-A (Canavalia ensiformis) (P02866 whole entry, looked up): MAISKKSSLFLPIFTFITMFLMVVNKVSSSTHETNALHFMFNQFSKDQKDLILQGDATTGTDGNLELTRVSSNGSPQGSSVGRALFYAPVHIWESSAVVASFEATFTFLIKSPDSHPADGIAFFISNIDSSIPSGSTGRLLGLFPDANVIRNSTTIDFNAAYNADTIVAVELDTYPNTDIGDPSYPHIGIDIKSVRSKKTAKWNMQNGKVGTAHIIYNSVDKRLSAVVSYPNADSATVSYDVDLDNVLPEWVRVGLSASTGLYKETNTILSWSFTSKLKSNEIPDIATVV
Chain of Albumin (Bos taurus) (P02769 whole entry, looked up): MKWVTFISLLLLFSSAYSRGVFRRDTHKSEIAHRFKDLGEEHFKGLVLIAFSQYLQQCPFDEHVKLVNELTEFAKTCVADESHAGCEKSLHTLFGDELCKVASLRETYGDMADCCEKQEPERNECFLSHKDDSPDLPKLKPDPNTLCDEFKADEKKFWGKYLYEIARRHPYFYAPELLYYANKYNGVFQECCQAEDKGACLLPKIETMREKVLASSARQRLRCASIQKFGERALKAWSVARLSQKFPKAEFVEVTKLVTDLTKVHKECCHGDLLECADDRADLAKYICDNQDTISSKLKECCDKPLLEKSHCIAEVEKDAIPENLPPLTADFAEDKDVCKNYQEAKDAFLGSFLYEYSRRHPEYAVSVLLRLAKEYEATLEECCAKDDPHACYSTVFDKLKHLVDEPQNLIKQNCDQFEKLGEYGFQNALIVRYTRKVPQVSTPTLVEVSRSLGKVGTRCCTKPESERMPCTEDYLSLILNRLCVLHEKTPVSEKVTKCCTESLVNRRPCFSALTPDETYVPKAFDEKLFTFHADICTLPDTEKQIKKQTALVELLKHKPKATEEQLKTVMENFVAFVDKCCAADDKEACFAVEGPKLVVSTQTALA
Chain of Fibroblast growth factor 2 (Homo sapiens) (P09038 whole entry, looked up): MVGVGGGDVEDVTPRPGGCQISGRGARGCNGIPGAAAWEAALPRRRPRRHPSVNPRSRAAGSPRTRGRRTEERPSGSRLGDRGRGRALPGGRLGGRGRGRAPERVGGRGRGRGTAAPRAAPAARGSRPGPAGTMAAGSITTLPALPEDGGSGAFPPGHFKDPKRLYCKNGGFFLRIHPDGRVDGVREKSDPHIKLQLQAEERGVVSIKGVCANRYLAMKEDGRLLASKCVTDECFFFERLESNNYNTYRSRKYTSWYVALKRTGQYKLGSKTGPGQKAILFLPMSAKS

Row | SMILES | composite z-score [1] | composite Z-score [2] | composite z-score [3] | composite z-score [4] | composite z-score [5] | composite z-score [6] | composite z-score [7] | composite z-score [8] | composite z-score [9] | composite z-score [10] | composite z-score [11] | composite z-score [12] | composite z-score [13] | composite z-score [14] | composite z-score [15] | composite z-score [16] | z-score [17] | composite z-score [18] | composite z-score [19] | z-score [20]
1 | C=CCC(OC(C)=O)[C@@H]1[C@@H](N(Cc2ccc(-c3ccccc3)cc2)C(=O)c2ccc(-c3ccccc3)cc2)c2cc(OCCCO)ccc2N1C(=O)Cc1ccc(OC)cc1 (stereo not given in full) | 0.4 | 0.344 (inactive) | 0.0065 | -0.183 | 0.0703 | 0.0095 | 0.061 | 0.0768 | -0.0682 | 0.411 | -0.347 | 0.328 | 0.602 | 0.466 | 0.856 | 0.0338 | 0.764 | 0.0287 | 0.192 | -0.115 (inactive)
2 | COC(=O)C1=CC(c2ccc(CO)cc2)=CC(C2CC2)N(Cc2sc3ccccc3c2Cl)C=C1C(=O)OC (stereo not given) | 0.971 | 0.152 (inactive) | 0.3 | 0.101 | 0.866 | 2.78 | 0.58 | 1.31 | 0.185 | 1.16 | 3.42 | 1.19 | 1.46 | 0.896 | 0.851 | 0.3 | 2.04 | 0.573 | 1.49 | -1.55 (inactive)
3 | COc1ccc(CCN2C(=O)[C@@]3(c4ccc([N+](=O)[O-])cc4)CC(=O)N(CC45CC6CC(CC(C6)C4)C5)[C@@H]3c3ccc(CO)cc32)cc1 | -0.181 | 0.653 (inactive) | 0.323 | 0.0437 | 0.446 | 1.38 | -0.415 | 0.644 | 0.569 | 0.402 | 0.286 | 0.415 | 0.38 | 0.138 | 0.572 | -0.0451 | 1.15 | -0.531 | -0.0366 | -0.736 (inactive)
4 | O=C/C=C/c1ccc(/C=C/c2ccccc2)cc1 | -0.435 | -0.738 (inactive) | -0.25 | -0.175 | -0.147 | -0.792 | 0.103 | -1.22 | 0.95 | -0.342 | 1.52 | -0.483 | -0.313 | -1.86 | 0.828 | 0.168 | 1.39 | -0.134 | 0.633 | -3.83 (inactive)
5 | CC(C)(C)OC(=O)CC[C@]1(C(=O)N2CCCCC2)N=C(c2ccc(OCCCO)cc2)O[C@H]1c1ccccc1 | 0.806 | -0.0084 (inactive) | 0.261 | -0.127 | 0.741 | 2.94 | 0.708 | 1.28 | 0.261 | 1.13 | 1.81 | 1.2 | 0.717 | 0.985 | 1.24 | 1.15 | 1.98 | 1.01 | 1.27 | -2.85 (inactive)
6 | COc1ccc(-c2ccccc2[C@@H]2N[C@H](C(=O)O)CC[C@H]2C)cc1 | -0.497 | 0.3 (inactive) | -0.0647 | -0.131 | 0.0441 | 0.711 | -0.423 | 0.297 | 0.456 | 0.301 | 0.351 | 0.449 | 0.671 | 0.0159 | 0.107 | 0.364 | -0.568 | 0.404 | -0.361 | -0.739 (inactive)

From PubChem BioAssay
